Results as given in the supplement of paper PMC3334620.
Whole data set: some 33,000 sequences, median “E-score (-0.5 to 0.5)” near -0.04, cut for the highest 2% near 0.36. The sample holds the highest values, similar sequences and a random draw of the others, so the mix is not that of the screen.

molecular target: T1, Hmlalpha2 (UniProt P0CY09); test: PBM E-score (8-mer binding enrichment) (E-score (-0.5 to 0.5)); higher = stronger / more preferred TF binding; conditions: protein concentration: 200 nM; construct: GST-full length
T1 sequence: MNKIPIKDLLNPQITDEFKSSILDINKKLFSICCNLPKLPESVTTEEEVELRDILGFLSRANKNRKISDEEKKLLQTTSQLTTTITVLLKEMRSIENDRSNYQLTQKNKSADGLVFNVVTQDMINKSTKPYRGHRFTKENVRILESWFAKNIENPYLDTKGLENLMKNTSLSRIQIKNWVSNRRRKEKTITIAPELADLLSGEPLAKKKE
Method in brief: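 Using PURExpress in vitro transcription/translation, GST-tagged yeast transcription factors were made in full-length or DNA-binding-domain form. These were applied at about 100-200 nM to double-stranded universal all-10-mer Agilent arrays, and bound protein was detected with fluorescent anti-GST. Scans were normalised with masliner before the Universal PBM Analysis Suite assigned E-scores to ungapped eight-base words pooled with their reverse complements.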

Sequence | PBM E-score
GGCCGACA | -0.247
TGCTGTAA | 0.17
CGCACCGC | -0.177
AATTTACA | 0.431
CTGTGTCA | 0.0766
CAGTGTAG | 0.243
TGGATCCA | -0.063
ACTTAACA | 0.388
CGTGTAGC | 0.344
CGGTAATA | -0.00682
AATTTTAC | 0.347
AAGGGATC | -0.156
ACCAATTA | 0.195
ATAGCGAC | 0.106
CAGCCTTC | -0.301
CTGTATAC | 0.247
AGTAGTGC | -0.153
TCCCAGGA | -0.361
GATGTAAC | 0.215
CTTTCATA | 0.162
CAATGTTA | 0.284
ACATACAG | 0.336
ATTTCTAC | 0.234
CGCATTAC | 0.214
ATACGTAC | 0.242

Sequence | PBM E-score
AAAAAGAT | -0.00444
AACATGTT | 0.46
TACTTACA | 0.379
AATCGTAC | 0.102
CCAACACA | 0.248
TCGCCTCA | -0.118
CTTACAAG | 0.312
CTGTGTTC | 0.304
GATAACAC | 0.39
ACCATGTA | 0.467
GTCTACAC | 0.364
GCACATAA | 0.12
AAAGCGAA | -0.132
AGGTACAA | 0.21
TGACATAA | 0.319
CCTATGAA | -0.065
ACAATACA | 0.326
CAGTCCCG | -0.196
CTGTATTC | 0.255
AAGCGTGA | -0.0159
ATAACATG | 0.452
ATTATGTG | 0.17
AGTGTTCA | 0.00891
GATGAAGC | -0.157
GGATGGAA | -0.175

Sequence | PBM E-score
CAGGAGCC | -0.225
GATTTACC | 0.18
CTGCCTGC | -0.252
ATCATGCA | -0.0495
TGAAGGAA | -0.0399
CTACACCA | 0.165
GTGTAATA | 0.456
AACACACG | 0.319
CTACAGCC | -0.113
ATGTAGTG | 0.332
GCGTGGTA | 0.0607
CGGTCCCC | -0.347
TATCAACA | 0.365
ACAATTAA | 0.214
CGATTAAC | 0.149
AGATTACA | 0.411
CATGTACA | 0.458
GATAACAA | 0.324
GGCGTGTA | 0.464
CCCTAGAG | -0.232
TGATTAAA | 0.133
ACATGCTG | 0.377
ACACGCGT | 0.43
CATTACGA | 0.214
AATCGGTC | -0.081

Sequence | PBM E-score
CTGTCAAC | 0.198
AAACACGC | 0.426
CCAGTAGG | -0.239
ACATGACT | 0.307
GACATGGA | 0.263
CACATTAG | -0.078
ATTGCCAA | -0.206
ACATGCAA | 0.398
GGAATACC | -0.0768
ACCGAGGC | -0.359
CTTAACAC | 0.419
GGCCATGA | -0.217
CACGTTAG | 0.113
ATGCGAGG | -0.117
AACGCATG | 0.248
ATCATGAA | -0.0623
AATGTACC | 0.166
GCGTAAGA | 0.249
TACAGGTA | 0.135
CACATGAA | 0.237
TTTCGAAA | 0.0465
AGACGCCG | -0.154
GAGTAGCA | -0.0964
CAGATCCA | -0.0975
CTGTTCTA | 0.102

Sequence | PBM E-score
AAGCATGC | 0.117
GAGCTCCC | -0.322
AATTACAG | 0.307
CATGAGGC | -0.166
AATTACGC | 0.431
CACAAACG | 0.241
TCAAGCCA | -0.0161
ATGTTACC | 0.317
GATTACAC | 0.483
ATGTAGGC | 0.169
GGATGTAA | 0.397
ATAATGTA | 0.273
CCTTGATC | -0.0105
AACTGCTA | -0.0585
CCCCCTAC | -0.279
GACACGGA | 0.224
GTTCTGCA | 0.104
CAGTAAAA | 0.134
CACACCAG | -0.011
GCATGATA | 0.116
GATTACAA | 0.438
GTACGAAC | 0.152
CCTAAGAG | -0.136
CTGATTAC | 0.369
CAAGTAGG | -0.0322

Sequence | PBM E-score
CACATAAG | 0.117
GGCAGCCC | -0.418
AGAATACA | 0.366
AAATGCCG | -0.02
CCATGTTA | 0.458
GGCATGCA | 0.128
CGTGCAAA | 0.172
AGTGTTGA | 0.238
ATAACACA | 0.439
ACGGTCCC | -0.356
GTAGCGGA | -0.0459
ATTACGTA | 0.431
GCGGTGCA | -0.281
CATAACAC | 0.397
ATCTCGGA | -0.115
ATTACGCC | 0.187
ACATGATC | 0.426
CATGTTGA | 0.477
CCTGAATC | -0.0621
TCCTCGCA | -0.204
ATGTTTGC | 0.166
TTACCCAA | 0.02
CCCAATGC | -0.198
CAAGGTCC | -0.193
CTCCCTCC | -0.389

Sequence | PBM E-score
CATGTTGC | 0.334
ACGAAAGA | -0.0344
AGAATGGG | -0.307
CACATAAC | 0.242
ACCTAGCC | -0.205
CGTAATTA | 0.389
ACTCGACA | 0.203
AGGCCCGC | -0.162
ATTTGTAA | 0.344
CTGTAGTC | -0.0729
AATCGTGA | -0.00694
CCTTAAAC | -0.15
TAATAACA | 0.387
CGGGATAC | -0.16
CCCGGTTC | -0.22
ACCTGAGG | -0.266
CGTGTTCC | 0.2
CCACACGG | -0.0191
AAATTTAG | 0.0397
GAAAAACC | -0.0498
CTGAATTC | 0.0173
AGATGCCA | -0.254
GTCGTGCA | 0.0844
CTTACAAC | 0.301
GGTGGACA | -0.0373

Sequence | PBM E-score
TACGTAAA | 0.41
GGATTACC | -0.00329
CGATGTTA | 0.353
CCCTTGGC | -0.35
AATACAGC | 0.0849
GCGATTAC | 0.275
GACACAAA | 0.14
ACTAACCC | 0.0236
CTCGAACA | 0.112
CTGGCGAA | -0.103
AGAGGCCT | -0.263
GAATGCTC | -0.225
TCTGTTAA | 0.331
AACAACAT | 0.385
CTGTTAAC | 0.304
ACATGACG | 0.379
ATTATACA | 0.34
GCATGAAC | 0.104
GACCTTGC | -0.356
CCAACACC | -0.206
CTCACATA | 0.0587
ACACGACT | 0.391
ATCGCTGC | -0.136
CATGTTAG | 0.422
ACATGCTC | 0.388

Sequence | PBM E-score
CTTGTGTC | 0.0968
CCCAATCA | -0.113
AAACATGA | 0.388
AACCTAGA | -0.109
ATCCTCCA | -0.166
GTGTGTAA | 0.465
ATAAGCAG | -0.00191
ATGTATTA | 0.428
CCCTTAGA | -0.353
AACATGCT | 0.396
CCATGCTC | -0.13
AGGTAATG | 0.226
AACTACAA | 0.242
GCGCGTTA | 0.372
GAGTAGAA | 0.147
AAACGCGT | 0.312
GAACTACA | 0.197
AACACGGT | 0.402
ATACACCA | 0.215
ACCACCAG | -0.148
TCCCTGAA | -0.0392
GAAACATA | 0.192
ACAACACA | 0.405
ATGCTGTG | 0.238
ATGTTAGA | 0.358

Sequence | PBM E-score
CCTTAACA | 0.291
ATTTGCTG | 0.024
ATATGTTA | 0.384
TAACATGA | 0.462
GGCGGGAC | -0.194
AAGTTATG | 0.256
TCGTTTAA | 0.293
CGTGTATC | 0.332
GATGCATC | 0.0847
ACCAAATA | 0.191
ATATGTTG | 0.346
AGTCGCGA | -0.0755
CGCGTAAC | 0.342
GTTATGAA | 0.186
TCTTAAGA | -0.132
CTCAACAC | 0.382
ATATGTTC | 0.198
GCTTGTAA | 0.411
ATCACACC | -0.0635
CCTGGGCG | -0.173
GCGCGTAA | 0.416
CCTCTCCG | -0.305
CCACGACA | -0.103
AAACACAA | 0.322
AGGGGAGC | -0.33

Sequence | PBM E-score
CGTGTACC | 0.326
GACAACAC | 0.319
ATGTAAGC | 0.374
GTGTATGA | 0.262
AACCCGAT | 0.0593
CATAAACA | 0.384
CGATTACG | 0.274
ACACACAG | 0.364
AATCGTGT | 0.406
AATTACTA | 0.257
AATCGTGC | 0.151
CAATTACA | 0.445
GTGTACAA | 0.439
AAAATTGG | -0.167
ATCAAGTG | -0.0416
AGAATACG | 0.192
GTATATAC | 0.155
CTTTAAAC | 0.153
ATGTGTAA | 0.452
GTTAAAAA | 0.369
GTCACACA | 0.15
AGCTGCAA | -0.227
ACACGTCA | 0.317
ATCACACG | 0.371
ATGCGTAA | 0.375

Sequence | PBM E-score
GCGCAAGA | -0.0432
GTCAAGAC | -0.135
CTCTACAA | 0.277
CCGGTGCC | -0.378
AGGTACAC | 0.0905
CCACGTAA | 0.33
ACATGACA | 0.412
GGGTACAA | 0.0999
TGGTCCAA | -0.192
CAGTACAG | 0.0351
CATCAACC | 0.0266
TAACGGCA | -0.0141
TGATGTAA | 0.389
TACACGGA | 0.447
GCATGCTA | 0.00271
TCATGCAA | 0.107
GGCGGTCA | -0.283
CCGGTGCA | -0.247
GCACGATA | 0.154
CTTTCTGA | 0.0509
AGTGTAAT | 0.357
AGCGTAAA | 0.22
GTTATGTA | 0.419
TGTACACA | 0.418
AGATGGAT | -0.265

Sequence | PBM E-score
AGTTTGCG | -0.0236
ATGTTATA | 0.418
GCATGTGA | 0.263
CACCGCTA | -0.0146
TATACAAA | 0.265
CGGAGAAG | -0.358
CAAGAGCA | -0.00496
CTTTGTAA | 0.414
GAGGCTAC | -0.193
GGGCCAAA | -0.124
CGGGTCCA | -0.262
CCCAAAGA | -0.0661
AAACACGT | 0.361
ACACGTAA | 0.396
ATTACGTC | 0.321
ATCTACTA | 0.193
GCGTGTAA | 0.486
ACTGTTAG | -0.13
AGAATAGC | -0.15
CACCATGC | -0.0851
AATACGTC | 0.226
AATATGTC | 0.167
CGTTTAAC | 0.365
GTCATCGA | -0.0402
CTTTTCAC | 0.0898

Sequence | PBM E-score
GACGCGTA | 0.383
AGTGCAGG | -0.159
CATGTAAC | 0.456
CCGTTAAC | 0.0773
CGAGGGTA | -0.233
AGTACAGG | 0.134
ACACGCGC | 0.304
GACTTGGC | -0.347
CTAAACAC | 0.296
CTACATTC | 0.0322
GCGCATGA | -0.252
ACACGAGG | 0.292
CATGTAGA | 0.472
AGAGTGCA | -0.0981
TCATGAGA | 0.0706
CTGTTGTA | 0.253
AAGATACC | -0.0459
ACGACCCC | -0.127
GGAAAGTA | -0.136
